# Assay results published in the supplement of paper PMC10849652.
# The full data set covers some 7,900 targets. This sample favours those with a hit. About 0.6% of all pairs of compound and target were hits. Unmarked numbers belong to inactive results.
# Legend:
# Assay in all cases: log2 fold change, soluble protein after heating vs DMSO (PISA); higher = thermal stabilisation; K562 cells, 10 uM, 30 min; active = over 0.2 and 3.5 SD of the protein, either way, in both replicates (recomputed)
# [1] = compound: CS(=O)(=O)c1ccc(-c2cnc(N)c(C(=O)Nc3ccccc3)n2)cc1
# Outline: (§1)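 Thermal stability values are relative to control samples and come from duplicates. They are expressed as log2 fold changes. For measurement, K562 cells (2×10^6 cells/mL) received 10 μM compound for 30 min, and aliquots were heated for 3 min over 48°C-58°C, pooled, and extracted at 4°C in PBS with 0.5% NP-40. Soluble protein, the supernatant after 21,000xg for 90 min, was quantified by TMTpro 16plex LC-MS/MS with equalised channel sums.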
# crizotinib = compound: C[C@@H](Oc1cc(-c2cnn(C3CCNCC3)c2)cnc1N)c1c(Cl)ccc(F)c1Cl [crizotinib]
# Outline: as §1
# [2] = compound: C[C@@H]1COCCN1C2=NC(=NC(=C2)C3(CC3)S(=O)(=O)C)C4=C5C=CNC5=CC=C4
# Outline: as §1
# [3] = compound: C[C@H](C1=CC=C(C=C1)C(=O)NC2=C3C=CNC3=NC=C2)N
# Outline: as §1
# duvelisib = compound: C[C@H](Nc1ncnc2nc[nH]c12)c1cc2cccc(Cl)c2c(=O)n1-c1ccccc1 [duvelisib]
# Outline: as §1
# gandotinib = compound: Cc1cc(Nc2cc(CN3CCOCC3)c3nc(C)c(Cc4ccc(Cl)cc4F)n3n2)n[nH]1 [gandotinib]
# Outline: as §1
# tozasertib = compound: Cc1cc(Nc2cc(N3CCN(C)CC3)nc(Sc3ccc(NC(=O)C4CC4)cc3)n2)n[nH]1 [tozasertib]
# Outline: as §1
# [4] = compound: Cc1cc(SCc2sc(-c3ccc(C(F)(F)F)cc3)nc2C)ccc1OCC(=O)O
# Outline: as §1
# doramapimod = compound: Cc1ccc(-n2nc(C(C)(C)C)cc2NC(=O)Nc2ccc(OCCN3CCOCC3)c3ccccc23)cc1 [doramapimod]
# Outline: as §1
# ispinesib = compound: Cc1ccc(C(=O)N(CCCN)[C@@H](c2nc3cc(Cl)ccc3c(=O)n2Cc2ccccc2)C(C)C)cc1 [ispinesib]
# Outline: as §1
# Sequence of UniProt P40939 (P40939 whole entry, looked up): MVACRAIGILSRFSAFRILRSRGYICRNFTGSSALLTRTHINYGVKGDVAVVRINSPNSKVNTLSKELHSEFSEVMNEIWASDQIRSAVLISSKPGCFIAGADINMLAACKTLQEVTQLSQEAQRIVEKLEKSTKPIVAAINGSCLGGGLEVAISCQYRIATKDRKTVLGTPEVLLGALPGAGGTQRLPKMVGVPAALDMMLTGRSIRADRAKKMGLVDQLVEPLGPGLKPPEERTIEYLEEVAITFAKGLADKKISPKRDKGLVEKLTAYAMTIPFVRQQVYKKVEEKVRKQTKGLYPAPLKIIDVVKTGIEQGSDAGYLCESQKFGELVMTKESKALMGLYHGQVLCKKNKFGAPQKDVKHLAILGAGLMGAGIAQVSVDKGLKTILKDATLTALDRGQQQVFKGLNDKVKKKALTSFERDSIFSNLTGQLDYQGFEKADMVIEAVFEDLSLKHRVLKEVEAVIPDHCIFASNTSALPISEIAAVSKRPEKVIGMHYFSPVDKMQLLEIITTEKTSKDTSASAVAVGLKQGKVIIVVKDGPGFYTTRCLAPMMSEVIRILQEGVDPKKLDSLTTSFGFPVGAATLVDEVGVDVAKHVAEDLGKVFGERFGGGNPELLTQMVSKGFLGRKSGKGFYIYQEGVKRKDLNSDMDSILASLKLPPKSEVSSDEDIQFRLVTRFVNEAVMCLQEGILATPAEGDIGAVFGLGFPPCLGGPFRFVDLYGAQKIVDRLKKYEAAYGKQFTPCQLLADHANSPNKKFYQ
# Sequence of UniProt P39748 (P39748 whole entry, looked up): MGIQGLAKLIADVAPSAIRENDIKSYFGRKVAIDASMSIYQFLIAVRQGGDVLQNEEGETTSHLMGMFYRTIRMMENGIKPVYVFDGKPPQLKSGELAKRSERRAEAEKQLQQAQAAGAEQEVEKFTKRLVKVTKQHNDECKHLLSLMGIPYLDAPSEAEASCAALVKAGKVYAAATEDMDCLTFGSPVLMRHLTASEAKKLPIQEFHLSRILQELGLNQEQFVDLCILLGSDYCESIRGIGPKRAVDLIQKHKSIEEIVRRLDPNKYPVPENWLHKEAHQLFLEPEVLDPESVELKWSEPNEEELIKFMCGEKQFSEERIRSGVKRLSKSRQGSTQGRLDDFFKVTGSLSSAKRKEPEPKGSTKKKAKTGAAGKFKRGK
# Sequence of UniProt P23327 (P23327 whole entry, looked up): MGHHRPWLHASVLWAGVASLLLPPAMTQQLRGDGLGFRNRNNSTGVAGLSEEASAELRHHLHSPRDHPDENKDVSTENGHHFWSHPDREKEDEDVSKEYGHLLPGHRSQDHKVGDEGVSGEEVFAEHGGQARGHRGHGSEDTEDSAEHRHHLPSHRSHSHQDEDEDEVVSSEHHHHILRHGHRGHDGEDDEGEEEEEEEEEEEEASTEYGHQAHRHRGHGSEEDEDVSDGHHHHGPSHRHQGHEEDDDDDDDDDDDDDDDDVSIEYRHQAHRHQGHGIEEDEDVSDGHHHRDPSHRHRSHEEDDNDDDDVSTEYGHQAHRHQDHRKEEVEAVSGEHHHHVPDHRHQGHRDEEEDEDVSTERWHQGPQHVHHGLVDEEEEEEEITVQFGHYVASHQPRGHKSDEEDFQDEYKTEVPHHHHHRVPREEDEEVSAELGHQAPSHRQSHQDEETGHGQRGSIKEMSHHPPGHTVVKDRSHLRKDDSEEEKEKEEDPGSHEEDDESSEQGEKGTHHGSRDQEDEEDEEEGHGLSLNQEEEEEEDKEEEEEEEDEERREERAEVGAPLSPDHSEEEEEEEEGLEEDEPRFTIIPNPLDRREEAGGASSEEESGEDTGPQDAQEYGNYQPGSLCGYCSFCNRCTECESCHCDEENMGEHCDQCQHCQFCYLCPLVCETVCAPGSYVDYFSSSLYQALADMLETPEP
# Sequence of UniProt O43427 (O43427 whole entry, looked up): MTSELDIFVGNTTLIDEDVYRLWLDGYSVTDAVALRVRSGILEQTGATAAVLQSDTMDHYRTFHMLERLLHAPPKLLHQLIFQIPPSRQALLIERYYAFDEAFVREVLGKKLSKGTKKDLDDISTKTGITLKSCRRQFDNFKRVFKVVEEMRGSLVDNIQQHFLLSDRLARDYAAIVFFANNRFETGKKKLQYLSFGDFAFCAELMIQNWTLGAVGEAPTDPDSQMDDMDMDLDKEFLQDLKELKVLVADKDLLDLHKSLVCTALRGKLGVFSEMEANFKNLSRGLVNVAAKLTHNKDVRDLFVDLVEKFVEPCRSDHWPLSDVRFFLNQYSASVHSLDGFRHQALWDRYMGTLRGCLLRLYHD
# Sequence of UniProt P15586 (P15586 whole entry, looked up): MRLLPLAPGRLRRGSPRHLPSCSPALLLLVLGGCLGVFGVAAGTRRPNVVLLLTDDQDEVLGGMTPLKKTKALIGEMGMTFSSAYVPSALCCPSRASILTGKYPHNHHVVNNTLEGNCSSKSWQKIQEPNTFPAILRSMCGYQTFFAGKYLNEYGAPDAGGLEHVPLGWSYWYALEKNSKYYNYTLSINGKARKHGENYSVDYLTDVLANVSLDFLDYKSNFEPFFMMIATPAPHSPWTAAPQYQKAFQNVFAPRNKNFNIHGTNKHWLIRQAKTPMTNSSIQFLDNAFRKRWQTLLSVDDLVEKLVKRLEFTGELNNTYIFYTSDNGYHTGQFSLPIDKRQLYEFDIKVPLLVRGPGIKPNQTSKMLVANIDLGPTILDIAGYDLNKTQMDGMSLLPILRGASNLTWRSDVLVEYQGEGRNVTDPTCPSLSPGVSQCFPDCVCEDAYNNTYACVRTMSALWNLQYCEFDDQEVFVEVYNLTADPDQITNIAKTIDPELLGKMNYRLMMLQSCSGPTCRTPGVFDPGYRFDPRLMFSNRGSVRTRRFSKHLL
# Sequence of UniProt P02008 (P02008 whole entry, looked up): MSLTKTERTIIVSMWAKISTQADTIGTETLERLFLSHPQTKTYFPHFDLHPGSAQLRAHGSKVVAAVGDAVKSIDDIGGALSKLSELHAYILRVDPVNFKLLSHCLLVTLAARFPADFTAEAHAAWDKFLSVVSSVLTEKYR
# Sequence of UniProt P63218 (P63218 whole entry, looked up): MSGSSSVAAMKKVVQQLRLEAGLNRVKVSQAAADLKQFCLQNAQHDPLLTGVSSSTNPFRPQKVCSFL
# Sequence of UniProt P36969 (P36969 whole entry, looked up): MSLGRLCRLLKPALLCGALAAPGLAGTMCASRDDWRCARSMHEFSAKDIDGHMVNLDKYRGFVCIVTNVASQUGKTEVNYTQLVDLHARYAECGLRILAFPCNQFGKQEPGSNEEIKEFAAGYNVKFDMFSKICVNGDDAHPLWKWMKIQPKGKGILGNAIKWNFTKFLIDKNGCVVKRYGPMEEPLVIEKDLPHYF
# Sequence of UniProt Q70Z53 (Q70Z53 whole entry, looked up): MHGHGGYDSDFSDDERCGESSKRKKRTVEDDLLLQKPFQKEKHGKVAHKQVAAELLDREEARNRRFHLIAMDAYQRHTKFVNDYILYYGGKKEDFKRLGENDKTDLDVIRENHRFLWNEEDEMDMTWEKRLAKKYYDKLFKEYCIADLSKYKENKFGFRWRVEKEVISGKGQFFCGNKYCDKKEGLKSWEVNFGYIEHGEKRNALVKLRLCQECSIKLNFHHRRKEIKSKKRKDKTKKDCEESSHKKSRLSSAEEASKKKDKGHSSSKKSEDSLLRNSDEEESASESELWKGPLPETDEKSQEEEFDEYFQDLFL
# Sequence of UniProt P0CL80 (P0CL80 whole entry, looked up): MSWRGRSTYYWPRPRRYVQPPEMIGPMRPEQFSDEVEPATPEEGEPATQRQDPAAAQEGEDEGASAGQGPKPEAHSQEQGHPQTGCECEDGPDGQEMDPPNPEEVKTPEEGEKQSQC
# Sequence of UniProt P04066 (P04066 whole entry, looked up): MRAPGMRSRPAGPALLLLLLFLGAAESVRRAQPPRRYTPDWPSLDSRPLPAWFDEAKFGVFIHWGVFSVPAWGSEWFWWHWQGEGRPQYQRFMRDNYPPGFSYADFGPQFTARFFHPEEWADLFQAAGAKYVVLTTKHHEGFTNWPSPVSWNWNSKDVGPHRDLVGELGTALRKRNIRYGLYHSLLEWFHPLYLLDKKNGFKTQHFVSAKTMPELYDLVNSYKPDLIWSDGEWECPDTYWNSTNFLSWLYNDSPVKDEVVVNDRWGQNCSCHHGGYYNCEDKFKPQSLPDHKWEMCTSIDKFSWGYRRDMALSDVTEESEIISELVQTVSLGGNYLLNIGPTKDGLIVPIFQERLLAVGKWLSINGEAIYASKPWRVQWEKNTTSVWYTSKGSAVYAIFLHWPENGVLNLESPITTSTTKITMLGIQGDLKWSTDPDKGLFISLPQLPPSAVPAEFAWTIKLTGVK
# Sequence of UniProt Q92664 (Q92664 whole entry, looked up): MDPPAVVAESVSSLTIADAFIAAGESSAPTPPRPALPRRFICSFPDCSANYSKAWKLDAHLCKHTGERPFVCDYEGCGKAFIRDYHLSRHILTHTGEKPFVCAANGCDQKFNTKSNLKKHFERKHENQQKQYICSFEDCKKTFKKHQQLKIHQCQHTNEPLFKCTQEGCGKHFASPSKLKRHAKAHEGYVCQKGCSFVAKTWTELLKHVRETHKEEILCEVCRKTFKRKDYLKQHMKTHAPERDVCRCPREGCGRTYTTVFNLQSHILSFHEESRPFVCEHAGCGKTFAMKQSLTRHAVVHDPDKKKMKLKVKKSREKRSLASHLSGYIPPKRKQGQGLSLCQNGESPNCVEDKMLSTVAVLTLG
# Sequence of UniProt Q53FT3 (Q53FT3 whole entry, looked up): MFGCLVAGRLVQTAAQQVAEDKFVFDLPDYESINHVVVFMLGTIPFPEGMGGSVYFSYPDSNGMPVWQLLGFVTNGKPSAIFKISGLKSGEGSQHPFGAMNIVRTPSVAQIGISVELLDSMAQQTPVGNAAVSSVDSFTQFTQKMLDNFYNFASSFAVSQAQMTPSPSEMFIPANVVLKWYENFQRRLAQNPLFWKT
# Sequence of UniProt Q9H0R8 (Q9H0R8 whole entry, looked up): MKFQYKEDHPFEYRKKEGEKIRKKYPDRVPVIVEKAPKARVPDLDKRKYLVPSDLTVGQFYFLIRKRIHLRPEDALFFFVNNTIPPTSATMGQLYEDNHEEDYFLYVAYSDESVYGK
Target,log2 fold change [1],log2 fold change (crizotinib),log2 fold change [2],log2 fold change [3],log2 fold change (duvelisib),log2 fold change (gandotinib),log2 fold change (tozasertib),log2 fold change [4],log2 fold change (doramapimod),log2 fold change (ispinesib)
FUCA1 (UniProt P04066),0.019,-0.079,0.031,-0.049,0.007,0,-0.007,-0.044,0.021,-0.007
FUNDC1 (UniProt Q8IVP5),0.046,,,,,,,,,
GTF3A (UniProt Q92664),-0.002,-0.145,0.015,0.078,0.019,0.023,-0.025,0.023,-0.001,
HDAC6 (UniProt Q9UBN7),-0.019,-0.057,-0.007,0.066,0.045,0.079,-0.091,0.062,0.015,-0.027
GAGE12F (UniProt P0CL80),0.019,0.034,0.092,0.081,0.039,0.072,0.006,0.03,0.043,0.009
GPX4 (UniProt P36969),0.014,0.079,0.011,-0.072,0.055,0.013,0.023,-0.017,-0.039,0.213
HMGCR isoform 3 (UniProt P04035),-0.259,0.071,-0.234,-0.004,0.003,0.092,-0.088,-0.065,0.025,0.111
HADHA (UniProt P40939),-0.058,0.079,0.068,-0.017,0.201,0.086,-0.154,0.154,0.176,0.171
HBZ (UniProt P02008),0.017,0.09,0.174,-0.067,0.045,0.084,-0.005,0.014,-0.005,0.21
HMGN2 (UniProt P05204),-0.093,0.051,-0.201,-0.019,-0.062,-0.212,-0.031,-0.058,-0.1,-0.048
GEMIN6 (UniProt Q8WXD5),-0.076,-0.055,0.097,0.091,0.088,0.034,-0.028,0.034,-0.016,-0.017
GNS (UniProt P15586),0.001,-0.115,0.046,-0.032,0.016,0.061,0.014,-0.028,0.016,-0.021
GNB2 (UniProt P62879),0.084,0.134,0.024,-0.13,0.046,-0.095,0.017,0,0.009,0.062
GABARAPL1 isoform 2 (UniProt Q9H0R8),0.105,-0.344 (active),0.048,-0.045,0.057,0.078,-0.008,0.026,-0.034,-0.315 (active)
HEXA (UniProt P06865),0.016,-0.785 (active),0.02,-0.015,0.049,0.015,0.002,-0.02,-0.016,-0.124
GHDC (UniProt Q8N2G8),0.041,-0.02,0.021,-0.074,0.043,0.002,-0.01,-0.039,-0.041,-0.132
GATD1 (UniProt Q8NB37),-0.026,0.023,-0.256,0.012,0.124,0.052,-0.075,0.033,0.163,-0.005
HNRNPUL2 (UniProt Q1KMD3),-0.092,-0.033,-0.05,0.123,-0.096,-0.005,-0.058,0.015,0.041,0.004
FIBP (UniProt O43427),0.022,-0.043,0.257,0.118,0.041,-0.094,-0.144,0.02,-0.048,-0.052
FRA10AC1 isoform 3 (UniProt Q70Z53),-0.082,0.201,0.059,0.029,0.07,0.189,-0.123,-0.116,-0.044,
GNG5 (UniProt P63218),0.014,0.094,0.207,-0.13,0.134,0.055,0.063,-0.071,0.008,0.216
GTPBP6 (UniProt O43824),-0.002,0.012,0.197,-0.066,-0.002,0.003,0.087,-0.006,0.06,0.076
HK2 (UniProt P52789),-0.156,0.082,0.03,-0.014,0.014,-0.297 (active),-0.028,0.013,-0.026,0.161
HIKESHI (UniProt Q53FT3),-0.007,0.067,0.182,-0.023,0.101,-0.033,0.023,-0.021,-0.013,0.192
HRC (UniProt P23327),0.027,0.096,-0.342 (active),0.012,0.062,0.064,-0.053,-0.033,-0.033,0.037
FEN1 (UniProt P39748),0.018,-0.488 (active),0.367,-0.018,0.07,-0.162,-0.024,0.177,-0.065,-0.126
GGT7 (UniProt Q9UJ14),0.035,0.013,-0.128,0.013,-0.045,-0.03,-0.049,-0.091,0.023,-0.032
GLA (UniProt P06280),-0.033,-0.205,-0.019,0.018,-0.027,-0.066,-0.03,0.034,-0.036,-0.148
